In PubChem BioAssay AID720650 (Broad Institute, 2013) one finds AC50 data, which are given here for 22 compounds.

As a reminder, the AC50 is the concentration giving half of the maximal activity seen.

Values without a mark were called inactive. Calls of active or inactive are those of the source. The rule behind the calls is not given here. Some results are limits rather than exact numbers.

This assay can be described thus: C difficile toxins, biochemical counterscreen, UDPG substrate absence, confirmatory dose response (AID 720650). The conditions noted are these: series mostly up to 19.5 µM. (A counterscreen serves to expose hits that act by an unwanted route or on another target.)
In the case of `COc1ccc(-c2ccc3c(c2)[C@H]2[C@H](CCN2C(=O)Cc2cccnc2)[C@@H](CO)N3C)cc1`, the AC50 is 14.7 µM (active). The value for `Cc1ccc(S(=O)(=O)N2CC(CO)=CCC2c2ccccc2)cc1` (configuration not stated) was 8.79 µM (active); that for `CC(=O)C1=CCC(c2ccc(C)cc2)N(S(=O)(=O)c2ccc(C)cc2)C1` (configuration not stated) was above 39 µM; that for `CC(=O)Nc1ccccc1O` was 18.4 µM (active). For the compound `CCCNC(=O)C1CCN(S(=O)(=O)c2c(C)noc2/C=C\c2ccc(OC)cc2)CC1`, the AC50 entry is “inactive”. Turning to `CCOC(=O)c1ccc(N=c2sc(C(=O)OC)cc(=O)n2CCCN2CCOCC2)cc1`, the AC50 result is “inactive”.

Consider `O=C(Nc1ccc(O)cc1)/C(=C\c1ccncc1)NC(=O)c1ccccc1`, for which the AC50 was 11.8 µM (active). Consider `COc1cc(/C=N/NC(=O)Cn2nnc3ccccc32)ccc1O`, for which the AC50 result was “inactive”.

For the compound `O=C(O)c1cc(NS(=O)(=O)c2ccc(NC3CCCCC3)c([N+](=O)[O-])c2)cc(C(=O)O)c1`, the AC50 result was “inactive”.

On to `CC(C)Cc1[nH]c(=O)c(C#N)c2c1CCCC2`, for which the AC50 entry was “inactive”. In the case of `CC(=O)c1ccc(NC(=O)CNCC(c2ccccc2)N(C)C)cc1` (configuration not stated), the AC50 result was “inactive”.

For `CCCNC(=O)C[C@H]1CC[C@@H]2[C@@H](COc3ccc(NC(=O)c4ccc(Cl)cc4)cc3C(=O)N2C)O1`, the AC50 is above 39 µM.

Consider `Cc1cc(N2CCCC2=O)cc(C)c1S(=O)(=O)Nc1c(C)nn(C)c1C`, for which the AC50 entry was “inactive”. The value for `O=C(Nc1nnc(C(F)(F)F)s1)c1ccc(Br)s1` was 8.05 µM (active); that for `CC(/C=N/n1c(-c2ccncc2)n[nH]c1=S)=C\c1ccco1` was “inactive”. `O=S(=O)(c1ccccc1)N1CCN(Cc2nnc(-c3ccccc3)o2)CC1`: the AC50 entry was “inactive”.

As to `COc1ccc(C2=NS(=O)(=O)N(C)C(C(=O)NC(C)c3ccccc3)=C2)cc1OC` (configuration not stated), the AC50 entry was “inactive”. Take `Nc1c(Cl)ncnc1NCCc1ccc(O)cc1`: the AC50 was 18.6 µM (active). `O=C(C[C@@H]1CC[C@H]2[C@@H](COC[C@@H](O)CN2C(=O)c2ccccn2)O1)NC1CCC1`: the AC50 result was “inactive”. Consider `CN(c1ccc(O)cc1)c1nc(-c2cccnc2)cs1`, for which the AC50 entry was “inactive”.

As for `O=C(CCn1cnc2ccccc21)N/N=C/c1ccc(O)cc1`, the AC50 is 12.2 µM (active). Turning to `COc1cc(/C=N/NC(=O)C2(O)c3ccccc3-c3ccccc32)ccc1O`, the AC50 result is “inactive”.
